# From publication PMC5540273 (PLoS ONE, 2017)
# Tested on: TNK2
# Conditions: concentration: 1 μM, replicates: in singlicate; n = 1
# 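Note: KINOMEscan kinase panel screen.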
row,SMILES,%Inh [%]
1,Cn1cc(-c2ccc3c(c2)CCN3C(=O)Cc2cccc(Cl)c2)c2c(N)ncnc21 [GSK2606590],0
2,COc1ccc(-c2coc3ccc(-c4nnc(SCc5ccc(OC)c(C(F)(F)F)c5)o4)cc23)cc1,8
3,CCS(=O)(=O)c1ccc(OC)c(Nc2nccc(-c3c(-c4cccc(NC(=O)c5c(F)cccc5F)c4)nn4ncccc34)n2)c1 [GSK326180],48
4,O=C(Nc1cccc(-c2nn3ccccc3c2-c2ccnc(Nc3cccc(C(F)(F)F)c3)n2)c1)c1c(F)cccc1F [GSK292658],22
5,NCCCC(NC(=O)c1cc(Br)c(-c2ccnc3[nH]ccc23)s1)c1ccccc1.O=C(O)C(F)(F)F.O=C(O)C(F)(F)F (stereo not shown) [GSK1287544],0
6,CC(=O)Nc1nc2cnc(Nc3cc(NC(=O)c4cccc(C5(C#N)CC5)c4Cl)ccc3C)nc2s1,0
7,COc1ccc(CNC(=O)NC2CCN(c3ccnc(Nc4ccc(F)cc4)n3)CC2)cc1 [GSK1379788],2
8,Clc1ccc(-c2nn3ncccc3c2-c2ccnc(Nc3ccc4c(c3)OCCO4)n2)cc1 [GW829116],0
9,CC(C)(C)c1ccc2nccc(Nc3cccc(O)c3)c2c1 [GW856795],0
10,COc1cc(Nc2nccc(N3CCC(NC(=O)Nc4cccc(C(C)=O)c4)C3)n2)cc(OC)c1OC (stereo not shown) [GSK1379753],19
11,COc1cc(Nc2nccc(-c3c(-c4cccc(NC(=O)c5c(F)cccc5F)c4)nn4ccccc34)n2)cc(OC)c1OC [GSK323521],1
12,COc1cccc(NC(=O)NC2CCN(c3ccnc(Nc4cc(OC)c(OC)c(OC)c4)n3)C2)c1 (stereo not shown) [GSK1379763],9
13,O=C(O)C(F)(F)F.O=C(O)C(F)(F)F.O=c1[nH]ccc2nc(N[C@@H]3CCCNC3)nc(Nc3ccc(S(=O)(=O)N4CCOCC4)cc3)c12 [GSK2177277],26
14,CCCCc1nn2ncccc2c1-c1ccnc(Nc2ccc(N3CCN(C)CC3)cc2)n1 [GW684941],62
15,CN(c1ccc(NC(=O)Nc2cc(C(F)(F)F)ccc2F)cc1)c1ccnc(Nc2ccc(S(N)(=O)=O)cc2)n1 [GW809893],0
16,Nc1ncc(-c2cccnc2)c2scc(-c3ccc4c(c3)CCN4C(=O)Cc3ccccc3)c12 [GSK683281],59
17,Cc1ccc(C(=O)Nc2ccc(Nc3ccnc4cc(-c5nccs5)ccc34)cc2O)cc1.Cl [GW494702],96.9
18,COc1cc(Nc2nccc(N3CCC(NC(=O)c4cc5ccccc5s4)C3)n2)cc(OC)c1OC (stereo not shown) [GSK1379760],15
19,O=C(Nc1cccc(-c2nn3ccccc3c2-c2ccnc(Nc3cccc(F)c3)n2)c1)c1c(F)ccc(F)c1Cl [GSK357952],21

row,SMILES,%Inh [%]
1,CN(C)Cc1ccc(-c2ccc3c(Nc4ccc(Oc5ccccn5)cc4)ccnc3c2)o1 [GW567148],40
2,CNC(=O)c1ccccc1Nc1nc(Nc2ccc(N3CCOCC3)cc2)ncc1Cl.Cl [GSK1576028],98.2
3,Cl.Cl.NCC(NC(=O)c1cc(-c2ccccc2)c(-c2ccnc3[nH]ccc23)s1)c1ccccc1 (stereo not shown) [GSK1321561],7
4,COc1ccc(Nc2nccc(N3CCC(NC(=O)Nc4cccc(OC)c4)C3)n2)cc1 (stereo not shown) [GSK1379742],12
5,COC(=O)Nc1nc2cc(Oc3ccc(NC(=O)Nc4cc(C(F)(F)F)ccc4F)cn3)ccc2[nH]1.Cl.Cl [GW681170],0
6,O=C(Nc1n[nH]c2cc(-c3ccoc3)ccc12)C1CC1 [SB-738481],0
7,CSc1cccc2c(-c3ccncn3)c(-c3ccc(F)cc3)nn12 [GW514786],6
8,c1ccc(Oc2ccc(Nc3ccnc4cc(-c5ccc(CNCCN6CCOCC6)o5)ccc34)cc2)nc1 [GW567145],37
9,Nc1ncnc2c1nc(-c1ccccc1)n2-c1ccccc1 [SKF-97293],0
10,Cl.c1ccc(-c2ccc3c(Nc4ccc5[nH]ccc5c4)ccnc3c2)nc1 [GW440138],4
11,Cl.NC(=O)c1cccc(Nc2nccc(Nc3ccc(Oc4c(Cl)cccc4Cl)c(Cl)c3)n2)c1 [GW659009],0
12,Cc1occc1-c1ncc(OC[C@@H](N)Cc2c[nH]c3ccccc23)cc1-c1ccc2[nH]nc(C)c2c1.O=C(O)C(F)(F)F [GSK682037],0
13,Cc1ccc(C(=O)N2CC[C@@H](O)C2)cc1-n1c(C)cc(OCc2ccc(F)cc2F)c(Br)c1=O,0
14,Oc1cc(Nc2ccnc3cc(I)ccc23)ccc1F [GW552771],2
15,c1ccc(-c2n[nH]cc2Nc2ccnc3ccccc23)nc1 [GW694077],1
16,CC(C)c1nc(-c2cccc(NS(=O)(=O)c3c(F)cccc3F)c2F)c(-c2ccnc(Nc3ccc(N4CCOCC4)nc3)n2)s1 [GSK2008607],99.6
17,Cn1cc(-c2[nH]c3cc(NC(=O)[C@H](N)C4CCCCC4)cc4c3c2C=NNC4=O)cn1,48
18,C[C@@H](Oc1cc(-n2cnc3cc(-c4ccnc(NCCS(C)(=O)=O)c4)ccc32)sc1C(N)=O)c1ccccc1Cl [GSK907232],33
